The source made the active and inactive calls. Rule for the calls: active = hit-call score of the fitted dose curve at least 0.9, where 1 is the maximum; inactive = score below 0.9.
assay: ATG_CMV_CIS: Attagene CIS-FACTORIAL HepG2 Assay for human CMV (Internal Marker) (AID 2282928); conditions: HepG2 CMV promoter reporter, transcription factor profiling; actives raise or lower the signal;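 note: endpoint acts as a background internal control marker rather than a target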
Protocol: ATG_CIS is a cell-based, multiplexed-readout assay that uses HepG2, a human liver cell line, with measurements taken at 24 hours after chemical dosing in a 24-well plate.ATG_CMV_CIS is one of 52 assay component(s) measured or calculated from the ATG_CIS assay. It is designed to make measurements of mRNA induction, a form of inducible reporter, as detected with fluorescence intensity signals by Reverse transcription polymerase chain reaction (RT-PCR) and Capillary electrophoresis technology.Data from the assay component ATG_CMV_CIS was analyzed into 1 assay endpoint. This assay endpoint, ATG_CMV_CIS, was analyzed with bidirectional fitting relative to DMSO as the negative control and baseline of activity. Using a type of inducible reporter, measures of mRNA for gain or loss-of-signal activity can be used to understand the background control at the transcription factor-level as they relate to the gene . Furthermore, this assay endpoint can be referred to as a secondary readout, because this assay has produced multiple assay endpoints where this one serves a background control function. To generalize the intended target to other relatable targets, this assay endpoint is annotated to the background measurement intended target family, where the subfamily is internal marker.
Human liver HepG2 cells are transiently transfected with multiple reporter transcription units (MRTUs) in 6-well plates using FuGene 6 reagent (Roche; 3 ml FuGene/1 mg DNA). The MRTU constructs are regulated by a cis-regulating element (promoter). […] A major difference between the CIS and TRANS system is that in CIS activities of endogenous TFs are measured, whereas the TRANS assay evaluates changes in activities of exogenous, chimeric NR-Gal4 proteins. […] At the end of 24 hour incubation, total RNA was isolated using TriZol reagent (Invitrogen). The isolated RNA is then reverse-transcribed using oligo(dT) primer and Mo-MLV reverse transcriptase (Invitrogen) with DNAse I (Ambion) treatment for 30 min. The one-tenth of the produced cDNA was amplified by PCR using Taq DNA polymerase (Invitrogen) and two reporter sequence-specific primers. The PCR products were fluorescently labeled by primer extension with 6-arboxyfluorescein (6-FAM) 5'-labeled reporter sequence-specific primer (2 min at 95 C, 20 s at 68 C and 10 min at 72 C) and these products were digested with 5U of HpaI (New England Biolabs) for 2h at 37 C. The fragments were purified using Qiaquick PCR columns (Qiagen), analyzed on an ABI 3130xL genetic analyzer (Applied Biosystems) with peak positions identified by using a set of X-rhodamine (ROX)-labeled MapMarker1000 molecular weight standards (BioVentures). The raw capillary electrophoresis data was processed using Attagraph software (Attagene).

Compound | outcome | AC50
CC(COc1ccc(Oc2ccccc2)cc1)Oc1ccccn1 (stereo not given) | inactive | 
COc1ccc(C(=CC(=O)N2CCOCC2)c2ccc(Cl)cc2)cc1OC |  | 2.48 µM (active)
Cc1cc(C2CC2)nc(Nc2ccccc2)n1 |  | 13.1 µM (active)
O=[N+]([O-])c1cc(C(F)(F)F)c(Cl)c([N+](=O)[O-])c1Nc1ncc(C(F)(F)F)cc1Cl | inactive | 
C[Si](Cn1cncn1)(c1ccc(F)cc1)c1ccc(F)cc1 | inactive | 
CSc1nnc(C(C)(C)C)c(=O)n1N | inactive | 
CNC(=O)Oc1cccc2c1OC(C)(C)O2 |  | 35.9 µM (active)
N#CSCSC#N | inactive | 
COc1cc(OC)nc(Sc2cccc(Cl)c2C(=O)O)n1 | inactive | 
CC(C1CC1)C(O)(Cn1cncn1)c1ccc(Cl)cc1 (stereo not given) | inactive | 
CNc1cnn(-c2cccc(C(F)(F)F)c2)c(=O)c1Cl | inactive | 
CCc1cccc(C)c1N(C(=O)CCl)C(C)COC (stereo not given) | inactive | 
CCOP(=S)(OCC)Oc1ccc([N+](=O)[O-])cc1 | inactive | 
CC1(C(=O)Nc2ccc(O)c(Cl)c2Cl)CCCCC1 | inactive | 
CCCSP(=O)(OCC)SCCC | inactive | 
CCOP(=S)(OCC)OC(Cl)C(Cl)(Cl)Cl (stereo not given) |  | 71.1 µM (active)
Cc1nn(-c2cc(NS(C)(=O)=O)c(Cl)cc2Cl)c(=O)n1C(F)F | inactive | 
CCOP(=S)(OCC)Oc1ccc2c(C)c(Cl)c(=O)oc2c1 | inactive | 
Cc1ccn2nc(S(=O)(=O)Nc3c(F)cccc3F)nc2n1 | inactive | 
CCNc1nc(Cl)nc(NC(C)(C)C#N)n1 | inactive | 

Compound | outcome | AC50
CCCCOC(=O)c1ccccc1C(=O)O | inactive | 
CCOP(=O)(SC(C)CC)N1CCSC1=O (stereo not given) | inactive | 
COc1cccc(C(=O)NN(C(=O)c2cc(C)cc(C)c2)C(C)(C)C)c1C | inactive | 
CC(C)=CC1C(C(=O)OCN2C(=O)C3=C(CCCC3)C2=O)C1(C)C (stereo not given) | inactive | 
FC(F)C(F)(F)OCC(Cn1cncn1)c1ccc(Cl)cc1Cl (stereo not given) |  | 16.2 µM (active)
C[N+]1(C)CCCCC1 | inactive | 
CCc1cccc(CC)c1N(COC)C(=O)CCl | inactive | 
CNC(=O)ON=C(SC)C(=O)N(C)C | inactive | 
C#CC(C)(C)NC(=O)c1cc(Cl)cc(Cl)c1 |  | 39.3 µM (active)
CN1COCN(Cc2cnc(Cl)s2)C1=N[N+](=O)[O-] | inactive | 
CCOP(=S)(Oc1cnc(C(C)(C)C)nc1)OC(C)C (stereo not given) |  | 50 µM (active)
CSC1=N[C@@](C)(c2ccccc2)C(=O)N1Nc1ccccc1 | inactive | 
COP(=O)(OC)SCn1c(=O)oc2cc(Cl)cnc21 | inactive | 
CC1=NNC(=O)N(/N=C/c2cccnc2)C1 | inactive | 
CCCCSP(=O)(SCCCC)SCCCC |  | 39.3 µM (active)
C=C(C)[C@H]1Cc2c(ccc3c2O[C@@H]2COc4cc(OC)c(OC)cc4[C@@H]2C3=O)O1 |  | 0.0033 µM (active)
CSc1nc(NC(C)C)nc(NC(C)C)n1 | inactive | 
COP(=O)(NC(C)=O)SC (stereo not given) | inactive | 
CCc1cnc(C2=NC(C)(C(C)C)C(=O)N2)c(C(=O)O)c1 (stereo not given) | inactive | 
CNC(=O)ON=C(C)SC | inactive | 

Reference: PubChem BioAssay (EPA / NIEHS)
